Screens as filed in PubChem BioAssay.
The list is not random: actives were taken first. Their share in the collection is about 2.4%.
POLI inh = blocks human DNA polymerase iota activity; Q9UNA4; Pol iota fluorescent replication assay, 10 min; Potency, µM (series often up to 115 µM), hits mostly inhibitors; actives 1% (n = 390,000); AID 588590
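Pol iota at 10 nM preincubated 15 min with compounds at room temperature; reaction started with fluorescent substrate, 50 nM final. Fluorescence read kinetically at 0 and 10 min; buffer-only wells as negative control.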
Pol kappa inh = inhibitors of human DNA polymerase kappa. purified Pol kappa, fluorescent DNA synthesis assay, 10 min. actives 0.53% (n = 400,000). Q9UBT6. Potency, µM (doses to about 107 µM), hits mostly inhibitors
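Readout: fluorescence, taken kinetically at 0 and 10 min. Conditions: 10 nM Pol kappa, 15 min RT compound preincubation, 50 nM substrate final. Controls: enzyme-free buffer wells.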
TDP1 inh = TDP1 (human) enzyme inhibition; Q9NUW8; recombinant TDP1, AlphaScreen DNA substrate cleavage; Potency, µM (titrated, usually from 130 µM), hits mostly inhibitors; actives 0.28% (n = 350,000); AID 485290; further: nearly all actives have a fitted effect of over 40% in size
Target sequence (Q9NUW8 whole entry, looked up): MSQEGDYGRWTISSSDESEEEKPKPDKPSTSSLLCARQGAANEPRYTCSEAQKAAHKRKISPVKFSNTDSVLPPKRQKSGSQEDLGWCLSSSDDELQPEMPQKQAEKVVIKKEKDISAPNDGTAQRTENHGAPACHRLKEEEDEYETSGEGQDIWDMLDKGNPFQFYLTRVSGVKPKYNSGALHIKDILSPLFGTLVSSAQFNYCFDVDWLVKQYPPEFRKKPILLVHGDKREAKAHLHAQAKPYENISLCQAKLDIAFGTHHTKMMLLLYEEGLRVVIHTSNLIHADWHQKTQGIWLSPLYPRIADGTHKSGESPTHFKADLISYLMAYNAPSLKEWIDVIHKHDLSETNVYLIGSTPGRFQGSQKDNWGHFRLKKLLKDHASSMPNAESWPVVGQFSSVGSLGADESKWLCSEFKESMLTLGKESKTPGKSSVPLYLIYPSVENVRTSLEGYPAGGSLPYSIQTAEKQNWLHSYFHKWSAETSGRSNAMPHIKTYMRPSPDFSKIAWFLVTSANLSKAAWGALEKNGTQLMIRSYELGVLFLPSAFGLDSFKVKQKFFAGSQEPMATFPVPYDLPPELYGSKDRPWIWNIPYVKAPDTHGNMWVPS
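Compounds were preincubated with Tdp1 (1 nM final) for 15 min at room temperature before substrate (15 nM final) started a 5 min reaction; beads (10 ug/ml final) were then added for 10 min before AlphaScreen detection.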
Pol eta inh = DNA polymerase eta (human) inhibition; Q9Y253; recombinant Pol eta, fluorescent DNA replication assay; Potency, µM (top dose mostly 114 µM), actives largely listed as inhibitors; actives 1.2% (n = 390,000)
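Pol eta at 10 nM preincubated with compounds 15 min at room temperature; reaction started with fluorescent substrate (50 nM final) and read kinetically at 0 and 10 min.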
Pol beta inh = DNA polymerase beta (human) inhibition; P06746; Pol beta primer extension/strand displacement, fluorescence kinetic; Potency, µM (doses to about 114 µM), most hits filed as inhibitors; actives 1.3% (n = 340,000); AID 485314
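Curves were derived by four-parameter Hill fits of normalized qHTS data. The kinetic fluorescent primer-extension read was taken at 0 and 10 min after 50 nM substrate, following a 15 min room-temperature preincubation of 10 nM enzyme with compounds.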
A number is an active result; [ ] = dose if it differs, or a comment. The call rests on the fitted dose curve; in most records, active means well fitted curve in the direction sought with a large enough effect; inconclusive means small, poorly fitted or top-dose-only effect, or another doubt; inactive means no such curve, though single readings can be large; an effect the other way counts as inactive or inconclusive.

What do the screens show for `CCCc1cc(F)c(S(=O)(=O)N2CCN(S(=O)(=O)c3ccc4c(c3)OCCO4)CC2)cc1F`?
TDP1 inh: inactive

What do the screens show for `C[N+]1(CC(=O)c2ccc(O)c(O)c2)CCOCC1`?
POLI inh: inconclusive; Pol kappa inh: inactive

What do the screens show for `COc1ccc(/C=N/Nc2nncn2N)cc1Br`?
POLI inh: 8.9µM; Pol kappa inh: inactive; Pol eta inh: inactive; Pol beta inh: inactive

Results for O=C(O)/C(=C\c1cccc(F)c1)c1ccc(S(=O)(=O)N2CCCCC2)s1 ?
POLI inh: inconclusive; Pol kappa inh: inactive; TDP1 inh: inactive; Pol eta inh: inconclusive; Pol beta inh: 22µM

How did Cc1ccccc1OCC(=O)NNC(=O)c1ccc(-c2ccccc2)cc1 do in these assays?
POLI inh: 79.4µM; Pol kappa inh: inactive; TDP1 inh: inactive; Pol eta inh: inactive; Pol beta inh: inconclusive

Results for CC(C)=CNNC(=O)c1ccc(O)cc1 ?
POLI inh: inactive; Pol kappa inh: inactive

Results for CCC(=O)Oc1ccc2c(c1)O/C(=C\c1ccco1)C2=O ?
POLI inh: inconclusive; Pol kappa inh: inconclusive; TDP1 inh: inactive; Pol eta inh: inconclusive; Pol beta inh: inconclusive

What do the screens show for `O=C1NC(=Nc2ccc(O)cc2)S/C1=C/c1ccco1`?
POLI inh: inactive; Pol kappa inh: inactive; TDP1 inh: inactive; Pol eta inh: inactive; Pol beta inh: inconclusive

Results for CCC(=O)NC(c1cccc([N+](=O)[O-])c1)c1c(O)ccc2ccccc12 (centres undefined) ?
POLI inh: 89.1µM; Pol kappa inh: inactive; TDP1 inh: inactive; Pol eta inh: inactive; Pol beta inh: inactive

What do the screens show for `CCS(=O)(=O)Nc1cc2c3c(c1)CCN3C(=O)CC2`?
POLI inh: 25µM; Pol kappa inh: 79µM; Pol eta inh: inactive; Pol beta inh: inactive

What do the screens show for `O=C(/C=C/c1ccncc1)c1ccc(NC(=O)c2ccccc2F)cc1`?
POLI inh: inconclusive; Pol kappa inh: inactive; TDP1 inh: inactive; Pol eta inh: inactive; Pol beta inh: 15.8µM

Results for S=c1nc(C2CCCCC2)[nH]c2ccccc12 ?
POLI inh: inactive; Pol kappa inh: inactive; TDP1 inh: inactive; Pol eta inh: inactive; Pol beta inh: inactive

Results for Cc1cccc2c1-c1sc(C(=O)NCCc3ccc(Cl)cc3)cc1CO2 ?
POLI inh: inconclusive; Pol kappa inh: inactive; TDP1 inh: inactive; Pol eta inh: inactive; Pol beta inh: 8.91µM

What do the screens show for `COc1ccc(C(CC(=O)N2CCCC(C)C2)c2c(OC)cc(OC)c3c(-c4ccccc4)cc(=O)oc23)cc1` (centres undefined)?
POLI inh: 50.1µM; Pol kappa inh: 79.4µM; Pol eta inh: 25.1µM; Pol beta inh: 35.5µM

What do the screens show for `NC(=O)CC(NC(=O)Cc1ccc(Br)cc1)c1ccc(NC2CCCC2)c([N+](=O)[O-])c1` (centres undefined)?
POLI inh: inactive; Pol kappa inh: inactive; TDP1 inh: inactive; Pol eta inh: inactive; Pol beta inh: inactive

How did O=C(NNC(=O)c1ccc(-c2ccccc2)cc1)c1ccccc1 do in these assays?
POLI inh: 79.4µM; Pol kappa inh: inactive; TDP1 inh: inactive; Pol eta inh: inconclusive; Pol beta inh: inactive

Results for CCOC(=O)c1ccc(N2C(=O)c3n[nH]c(-c4ccco4)c3C2c2cccc(O)c2)cc1 (centres undefined) ?
POLI inh: inactive; Pol kappa inh: inactive; TDP1 inh: inactive; Pol eta inh: inactive; Pol beta inh: inactive

How did CCC1CCCCN1C(=O)c1ccc2c(c1)N(Cc1cccc(Cl)c1)C(=O)c1ccccc1S2(=O)=O (centres undefined) do in these assays?
POLI inh: inactive; Pol kappa inh: inactive; TDP1 inh: inactive; Pol eta inh: inactive; Pol beta inh: inactive

What do the screens show for `O=S(=O)(Nc1ccc(-c2ccc(N3CCCC3)nn2)cc1)c1ccc(Br)cc1`?
POLI inh: inactive; Pol kappa inh: inactive; TDP1 inh: inactive; Pol eta inh: inactive; Pol beta inh: inactive

How did S=c1nc[nH]c2nc[nH]c12 do in these assays?
POLI inh: inactive; Pol kappa inh: inactive; TDP1 inh: 32µM; Pol eta inh: inactive; Pol beta inh: inactive

Results for S=c1[nH]nc(-c2cc(-c3ccccc3)n[nH]2)n1/N=C/c1ccc(Cl)cc1 ?
POLI inh: 15.8µM; Pol kappa inh: inactive; TDP1 inh: inactive; Pol eta inh: inconclusive; Pol beta inh: 39.8µM

What do the screens show for `C=CCn1c(COc2cccc(C)c2)nnc1SCC(=O)c1c(N)n(C)c(=O)n(C)c1=O`?
POLI inh: inactive; Pol kappa inh: inactive; Pol eta inh: inactive

How did Cc1ccc(S/C=C\C(=O)c2ccccc2)cc1 do in these assays?
POLI inh: 79µM; Pol kappa inh: inactive; TDP1 inh: inactive; Pol eta inh: inactive; Pol beta inh: inactive

How did CC(=O)c1c(C)oc2ccc(NS(=O)(=O)c3ccc(O)c(C(=O)O)c3)cc12 do in these assays?
POLI inh: inconclusive; Pol kappa inh: inactive; TDP1 inh: inactive; Pol eta inh: 25.1µM; Pol beta inh: inconclusive

Results for CCOc1cc(CNCc2ccccc2)ccc1OCc1ccc(Cl)cc1 ?
POLI inh: inactive; Pol kappa inh: inactive; Pol eta inh: inactive; Pol beta inh: inactive

Results for O=C(Nc1cccc(Cl)c1)OCC#CCCl ?
Pol kappa inh: 26.7µM; TDP1 inh: inactive

Results for CC1CCN(S(=O)(=O)c2ccc(NC(=O)Cn3nnc(-c4ccccc4)n3)cc2)CC1 ?
POLI inh: inconclusive; Pol kappa inh: inactive; TDP1 inh: inactive; Pol eta inh: inactive; Pol beta inh: 40µM

Results for CC(C)(C)OC(=O)N1CCC(c2c(C(=O)Nc3ccc4c(c3)OCCO4)cnn2-c2ccccc2)CC1 ?
POLI inh: inactive; Pol kappa inh: inactive; TDP1 inh: inactive; Pol eta inh: inactive; Pol beta inh: inactive

What do the screens show for `Cc1ccc(SCC(=O)Nc2ccc(-c3nnc(-c4ccco4)o3)cc2)cc1`?
POLI inh: inactive; Pol kappa inh: inconclusive; Pol eta inh: inconclusive; Pol beta inh: 50.1µM

Results for COc1cccc(-n2cc(C(=O)Nc3cccc(C(F)(F)F)c3)c3ccccc3c2=O)c1 ?
POLI inh: inactive; Pol kappa inh: inactive; TDP1 inh: inactive; Pol eta inh: inactive; Pol beta inh: inactive

What do the screens show for `CCN(CC)CCN(CC)c1ccc(/C=C/c2ccnc3ccccc23)cc1`?
POLI inh: inactive; Pol kappa inh: inactive

How did O=c1cc(-c2ccccc2)oc2cc(O[C@@H]3O[C@H](CO)[C@@H](O)[C@H](O)[C@H]3O)c(O)c(O)c12 do in these assays?
Pol kappa inh: 10µM

How did Cc1cc[n+](CCC2CCCCC2)c2ccccc12 do in these assays?
POLI inh: inactive; Pol kappa inh: inactive

What do the screens show for `CCc1cc2c(=O)n(Cc3ccco3)c(SCC(=O)N(C)C3CCS(=O)(=O)C3)nc2s1` (centres undefined)?
POLI inh: inconclusive; Pol kappa inh: inconclusive; TDP1 inh: inactive; Pol eta inh: inactive; Pol beta inh: 20µM
